We go through one sequence from paper PMC7862700, “An all-to-all approach to the identification of sequence-specific readers for epigenetic DNA modifications on cytosine”.

Assay in all cases: DAPPL (digital affinity profiling via proximity ligation, sequencing); 10 mM Tris-HCl pH 7.5, 50 mM NaCl, 1 mM DTT, 4% glycerol, room temperature, 30 min; GST-TFs on glutathione beads, 16-mer random dsDNA library, 0.1% formaldehyde crosslink after washing; high values mean tight binding
For one test, the target named is T1, FLI1 (Homo sapiens, UniProt Q01543 1-452).
T1 sequence: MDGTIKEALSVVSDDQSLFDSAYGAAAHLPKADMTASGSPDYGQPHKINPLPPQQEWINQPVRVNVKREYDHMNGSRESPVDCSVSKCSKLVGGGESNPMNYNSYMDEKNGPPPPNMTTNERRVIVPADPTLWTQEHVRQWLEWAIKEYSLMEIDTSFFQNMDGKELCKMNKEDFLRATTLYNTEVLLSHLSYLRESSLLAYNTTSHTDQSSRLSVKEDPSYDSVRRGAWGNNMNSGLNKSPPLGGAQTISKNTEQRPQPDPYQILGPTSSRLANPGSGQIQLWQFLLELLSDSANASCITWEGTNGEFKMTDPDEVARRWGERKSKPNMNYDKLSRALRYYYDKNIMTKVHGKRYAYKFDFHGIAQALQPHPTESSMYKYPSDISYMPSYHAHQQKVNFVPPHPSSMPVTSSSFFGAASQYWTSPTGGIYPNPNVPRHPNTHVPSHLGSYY
The settings on record: protein: recombinant; tags: N-terminal GST; dsDNA, one strand shown. Put shortly: (§1)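 In yeast, human transcription factors were expressed with a GST fusion, then pulled down on glutathione beads and given DNA barcodes. Pooled with a tag-only sample, they were exposed to 200 nmole of a 16-mer random double-stranded DNA library (Tris/NaCl/DTT/glycerol buffer, room temperature, 30 min), washed, crosslinked with 0.1% formaldehyde, proximity-ligated using BsaI/T4 ligase for 1 h at 37 °C, PCR-amplified and read on an Illumina NextSeq500. Each hexamer's frequency of reads for a factor, divided by the matching frequency for the tag-only sample, gives the binding signal.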

Another test has as its target T2, ELK1 (Homo sapiens, UniProt P19419 1-428).
T2 sequence: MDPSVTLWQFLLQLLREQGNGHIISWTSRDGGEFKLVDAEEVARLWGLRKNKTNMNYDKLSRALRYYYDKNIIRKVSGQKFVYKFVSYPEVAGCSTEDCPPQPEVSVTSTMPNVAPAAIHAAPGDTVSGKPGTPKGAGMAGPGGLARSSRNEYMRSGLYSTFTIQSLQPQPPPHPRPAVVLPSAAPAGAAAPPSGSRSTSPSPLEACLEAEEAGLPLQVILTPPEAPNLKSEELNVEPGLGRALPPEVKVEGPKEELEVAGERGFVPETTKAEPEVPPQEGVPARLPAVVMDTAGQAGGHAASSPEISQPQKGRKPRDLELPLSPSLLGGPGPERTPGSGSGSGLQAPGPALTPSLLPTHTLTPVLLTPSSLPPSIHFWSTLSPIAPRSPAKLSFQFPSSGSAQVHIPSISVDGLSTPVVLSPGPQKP
The settings on record: protein: recombinant; tags: N-terminal GST; dsDNA, one strand shown. Put shortly: as §1

The next test has as its target T3, GABPA (Homo sapiens, UniProt Q06546 1-454).
T3 sequence: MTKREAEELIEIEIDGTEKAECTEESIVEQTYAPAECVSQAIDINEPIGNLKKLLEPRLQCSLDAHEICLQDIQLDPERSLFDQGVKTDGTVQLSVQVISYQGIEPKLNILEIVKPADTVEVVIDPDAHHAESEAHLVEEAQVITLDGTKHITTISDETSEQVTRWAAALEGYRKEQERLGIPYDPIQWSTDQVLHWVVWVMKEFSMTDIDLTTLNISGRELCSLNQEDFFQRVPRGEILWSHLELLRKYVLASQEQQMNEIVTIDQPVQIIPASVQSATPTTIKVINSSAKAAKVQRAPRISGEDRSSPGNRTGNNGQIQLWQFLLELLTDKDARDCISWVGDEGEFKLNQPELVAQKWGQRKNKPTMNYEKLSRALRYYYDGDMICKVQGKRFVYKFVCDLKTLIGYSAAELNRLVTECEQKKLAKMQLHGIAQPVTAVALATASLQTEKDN
The settings on record: protein: recombinant; tags: N-terminal GST; dsDNA, one strand shown. Put shortly: as §1

In another test the target is T4, ERG (Homo sapiens, UniProt P11308 1-479).
T4 sequence: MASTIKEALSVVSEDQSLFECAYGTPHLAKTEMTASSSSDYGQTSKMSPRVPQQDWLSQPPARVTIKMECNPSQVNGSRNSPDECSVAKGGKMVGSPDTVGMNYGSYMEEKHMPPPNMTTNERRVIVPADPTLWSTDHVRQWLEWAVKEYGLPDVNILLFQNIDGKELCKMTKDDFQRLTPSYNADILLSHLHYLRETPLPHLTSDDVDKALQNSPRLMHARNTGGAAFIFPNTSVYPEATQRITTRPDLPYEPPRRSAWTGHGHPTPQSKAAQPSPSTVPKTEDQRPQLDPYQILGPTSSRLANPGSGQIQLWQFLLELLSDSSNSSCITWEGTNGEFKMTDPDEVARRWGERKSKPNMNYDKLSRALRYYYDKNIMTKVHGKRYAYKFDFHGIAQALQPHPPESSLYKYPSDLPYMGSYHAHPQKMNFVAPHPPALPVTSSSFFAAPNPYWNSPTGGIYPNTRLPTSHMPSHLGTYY
The settings on record: protein: recombinant; tags: N-terminal GST; dsDNA, one strand shown. Put shortly:
as §1

For another test, the target named is ELF1 (Homo sapiens, UniProt P32519 1-619). Particulars: protein: recombinant; tags: N-terminal GST; dsDNA, one strand shown. Put shortly: as §1
For another test, the target named is T5, EHF (Homo sapiens, UniProt Q9NZC4 1-300).
T5 sequence: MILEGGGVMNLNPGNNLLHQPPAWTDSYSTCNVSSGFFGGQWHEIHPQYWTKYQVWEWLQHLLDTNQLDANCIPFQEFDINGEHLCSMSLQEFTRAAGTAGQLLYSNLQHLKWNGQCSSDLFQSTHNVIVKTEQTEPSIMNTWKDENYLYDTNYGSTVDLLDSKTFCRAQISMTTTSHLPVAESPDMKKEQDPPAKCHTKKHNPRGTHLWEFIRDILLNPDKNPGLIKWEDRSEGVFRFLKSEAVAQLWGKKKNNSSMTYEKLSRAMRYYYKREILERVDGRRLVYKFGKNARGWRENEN
The settings on record: protein: recombinant; tags: N-terminal GST; dsDNA, one strand shown. Put shortly:
as §1

Another test deals with SPI1 (Homo sapiens, UniProt P17947 1-270). Particulars: protein: recombinant; tags: N-terminal GST; dsDNA, one strand shown. The method, boiled down: as §1
The target of a further test is SPIB (Homo sapiens, UniProt Q01892 1-262). The settings on record: protein: recombinant; tags: N-terminal GST; dsDNA, one strand shown. Put shortly: as §1
For another test, the target named is T6, ELK3 (Homo sapiens, UniProt P41970 1-407).
T6 sequence: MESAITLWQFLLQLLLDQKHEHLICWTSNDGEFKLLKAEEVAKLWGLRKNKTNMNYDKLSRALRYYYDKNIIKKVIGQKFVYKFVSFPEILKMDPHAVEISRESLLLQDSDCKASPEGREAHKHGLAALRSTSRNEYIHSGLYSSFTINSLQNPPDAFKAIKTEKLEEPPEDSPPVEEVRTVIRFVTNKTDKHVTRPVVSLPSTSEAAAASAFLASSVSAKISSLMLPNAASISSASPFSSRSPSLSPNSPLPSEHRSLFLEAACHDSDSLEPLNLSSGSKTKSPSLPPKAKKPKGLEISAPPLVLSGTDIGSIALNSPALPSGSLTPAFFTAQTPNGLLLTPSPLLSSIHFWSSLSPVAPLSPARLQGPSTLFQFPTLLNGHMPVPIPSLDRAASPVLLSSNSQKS
Particulars: protein: recombinant; tags: N-terminal GST; dsDNA, one strand shown. Put shortly: as §1

The next test has as its target ETV5 (Homo sapiens, UniProt P41161 1-510). The settings on record: protein: recombinant; tags: N-terminal GST; dsDNA, one strand shown. Put shortly: as §1
For a further test, the target named is HSF1 (Homo sapiens, UniProt Q00613 1-529). Particulars: protein: recombinant; tags: N-terminal GST; chain copies: 3; dsDNA, one strand shown. The method, boiled down:
as §1

A further test concerns the target T7, SPIC (Homo sapiens, UniProt Q8N5J4 1-248).
T7 sequence: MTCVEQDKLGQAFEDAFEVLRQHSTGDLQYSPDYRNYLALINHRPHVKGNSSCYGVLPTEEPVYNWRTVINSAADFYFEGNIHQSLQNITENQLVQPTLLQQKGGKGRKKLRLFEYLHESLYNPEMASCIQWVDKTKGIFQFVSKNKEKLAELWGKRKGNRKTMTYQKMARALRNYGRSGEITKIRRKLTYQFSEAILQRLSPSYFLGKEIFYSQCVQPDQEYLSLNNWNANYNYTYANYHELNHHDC
Particulars: protein: recombinant; tags: N-terminal GST; dsDNA, one strand shown. The method, boiled down: as §1

The next test addresses ELF4 (Homo sapiens, UniProt Q99607 1-663). The settings on record: protein: recombinant; tags: N-terminal GST; dsDNA, one strand shown. The method, boiled down: as §1
The next test addresses T8, ELK4 (Homo sapiens, UniProt P28324-2 1-405).
T8 sequence: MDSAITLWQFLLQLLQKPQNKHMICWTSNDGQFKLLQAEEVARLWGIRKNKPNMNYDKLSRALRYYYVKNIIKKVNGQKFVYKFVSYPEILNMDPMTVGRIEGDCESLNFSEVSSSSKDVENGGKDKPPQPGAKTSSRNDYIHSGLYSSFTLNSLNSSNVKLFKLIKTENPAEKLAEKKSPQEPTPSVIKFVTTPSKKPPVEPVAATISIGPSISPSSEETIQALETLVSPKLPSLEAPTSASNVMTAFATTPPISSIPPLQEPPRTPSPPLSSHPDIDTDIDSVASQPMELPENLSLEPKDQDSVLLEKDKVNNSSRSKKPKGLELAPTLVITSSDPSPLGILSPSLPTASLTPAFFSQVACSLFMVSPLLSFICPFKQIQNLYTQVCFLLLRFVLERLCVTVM
Particulars: protein: recombinant; tags: N-terminal GST; dsDNA, one strand shown. The method, boiled down:
as §1

The target of another test is T9, ETV2 (Homo sapiens, UniProt O00321 1-342).
T9 sequence: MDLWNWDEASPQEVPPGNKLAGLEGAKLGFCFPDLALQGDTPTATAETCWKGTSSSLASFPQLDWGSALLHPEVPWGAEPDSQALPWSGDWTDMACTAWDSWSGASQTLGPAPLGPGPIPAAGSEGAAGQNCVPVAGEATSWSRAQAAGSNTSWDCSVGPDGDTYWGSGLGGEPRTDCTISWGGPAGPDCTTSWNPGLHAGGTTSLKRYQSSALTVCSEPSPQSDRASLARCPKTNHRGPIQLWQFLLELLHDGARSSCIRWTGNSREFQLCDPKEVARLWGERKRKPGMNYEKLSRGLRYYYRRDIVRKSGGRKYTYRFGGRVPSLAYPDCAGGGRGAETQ
Particulars: protein: recombinant; tags: N-terminal GST; dsDNA, one strand shown. The method, boiled down: as §1

The target in another test is T10, ELF3 (Homo sapiens, UniProt P78545 1-371).
T10 sequence: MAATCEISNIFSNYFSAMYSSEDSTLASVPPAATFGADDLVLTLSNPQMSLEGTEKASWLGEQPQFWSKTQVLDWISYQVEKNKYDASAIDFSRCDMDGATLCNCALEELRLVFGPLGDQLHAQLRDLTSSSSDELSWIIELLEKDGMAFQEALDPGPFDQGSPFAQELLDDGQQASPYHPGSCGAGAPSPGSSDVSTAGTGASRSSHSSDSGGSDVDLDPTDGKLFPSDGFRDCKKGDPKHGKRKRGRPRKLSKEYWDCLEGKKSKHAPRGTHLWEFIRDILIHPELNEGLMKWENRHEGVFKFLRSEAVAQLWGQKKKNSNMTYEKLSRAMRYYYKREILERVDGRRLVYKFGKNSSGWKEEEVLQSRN
Particulars: protein: recombinant; tags: N-terminal GST; dsDNA, one strand shown. The method, boiled down: as §1

Another test deals with CRX (Homo sapiens, UniProt O43186 1-299). Particulars: protein: recombinant; tags: N-terminal GST; dsDNA, one strand shown. Put shortly:
as §1

The target in another test is ETV1 (Homo sapiens, UniProt P50549 1-477). The settings on record: protein: recombinant; tags: N-terminal GST; dsDNA, one strand shown. The method, boiled down: as §1
Chain of ETV1 (P50549 whole entry): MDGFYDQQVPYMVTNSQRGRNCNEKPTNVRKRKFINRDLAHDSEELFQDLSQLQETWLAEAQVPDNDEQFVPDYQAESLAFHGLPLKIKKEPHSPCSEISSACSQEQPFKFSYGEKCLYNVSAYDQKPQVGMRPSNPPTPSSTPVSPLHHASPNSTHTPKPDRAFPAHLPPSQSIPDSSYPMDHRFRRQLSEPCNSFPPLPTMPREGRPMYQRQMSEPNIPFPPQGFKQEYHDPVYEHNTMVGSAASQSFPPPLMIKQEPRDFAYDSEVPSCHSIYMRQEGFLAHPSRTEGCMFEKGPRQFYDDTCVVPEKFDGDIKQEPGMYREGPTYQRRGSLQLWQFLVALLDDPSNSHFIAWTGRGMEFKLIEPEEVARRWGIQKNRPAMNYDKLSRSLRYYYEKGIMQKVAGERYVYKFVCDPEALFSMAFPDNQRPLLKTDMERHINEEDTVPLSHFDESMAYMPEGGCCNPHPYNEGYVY

Chain of ELF1 (P32519 whole entry): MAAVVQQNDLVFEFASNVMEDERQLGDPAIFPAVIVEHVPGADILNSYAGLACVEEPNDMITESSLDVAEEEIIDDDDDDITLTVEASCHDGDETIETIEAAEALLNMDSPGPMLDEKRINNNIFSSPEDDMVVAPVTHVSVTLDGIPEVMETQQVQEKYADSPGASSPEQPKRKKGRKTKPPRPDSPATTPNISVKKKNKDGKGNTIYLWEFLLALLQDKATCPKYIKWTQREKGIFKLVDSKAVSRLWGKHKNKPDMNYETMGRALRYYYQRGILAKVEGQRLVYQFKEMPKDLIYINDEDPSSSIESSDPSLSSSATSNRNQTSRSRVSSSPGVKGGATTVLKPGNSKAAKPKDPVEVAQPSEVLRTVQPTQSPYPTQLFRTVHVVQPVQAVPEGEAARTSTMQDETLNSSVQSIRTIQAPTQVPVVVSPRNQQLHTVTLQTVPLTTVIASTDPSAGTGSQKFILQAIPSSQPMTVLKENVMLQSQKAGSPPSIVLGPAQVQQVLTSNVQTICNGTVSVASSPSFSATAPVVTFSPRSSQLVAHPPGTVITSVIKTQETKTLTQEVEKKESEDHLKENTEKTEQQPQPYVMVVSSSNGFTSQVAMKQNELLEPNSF
Chain of ELF4 (Q99607 whole entry): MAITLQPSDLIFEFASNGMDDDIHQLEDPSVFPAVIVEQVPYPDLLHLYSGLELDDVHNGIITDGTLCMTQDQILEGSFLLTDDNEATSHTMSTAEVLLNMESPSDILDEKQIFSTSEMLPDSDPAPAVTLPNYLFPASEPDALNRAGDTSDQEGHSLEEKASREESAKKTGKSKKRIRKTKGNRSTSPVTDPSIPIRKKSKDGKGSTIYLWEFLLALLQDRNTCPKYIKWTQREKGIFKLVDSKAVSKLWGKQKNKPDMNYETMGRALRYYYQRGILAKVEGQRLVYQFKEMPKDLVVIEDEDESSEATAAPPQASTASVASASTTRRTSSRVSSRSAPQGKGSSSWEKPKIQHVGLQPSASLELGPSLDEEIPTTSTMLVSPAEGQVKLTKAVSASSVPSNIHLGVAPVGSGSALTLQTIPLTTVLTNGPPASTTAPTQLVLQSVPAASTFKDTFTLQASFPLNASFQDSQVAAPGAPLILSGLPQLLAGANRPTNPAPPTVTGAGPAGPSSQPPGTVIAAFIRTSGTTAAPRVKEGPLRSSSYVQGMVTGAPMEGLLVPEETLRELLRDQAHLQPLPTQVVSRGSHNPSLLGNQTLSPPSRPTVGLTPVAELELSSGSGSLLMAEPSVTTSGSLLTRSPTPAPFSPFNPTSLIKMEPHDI
Chain of SPIB (Q01892 whole entry): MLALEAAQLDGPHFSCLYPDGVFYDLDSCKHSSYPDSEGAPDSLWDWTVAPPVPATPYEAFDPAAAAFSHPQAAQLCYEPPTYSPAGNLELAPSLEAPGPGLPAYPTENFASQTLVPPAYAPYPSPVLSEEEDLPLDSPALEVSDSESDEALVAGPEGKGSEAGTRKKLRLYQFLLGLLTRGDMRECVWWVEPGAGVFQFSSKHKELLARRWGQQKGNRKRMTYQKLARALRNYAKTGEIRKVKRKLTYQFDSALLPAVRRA
Chain of ETV5 (P41161 whole entry): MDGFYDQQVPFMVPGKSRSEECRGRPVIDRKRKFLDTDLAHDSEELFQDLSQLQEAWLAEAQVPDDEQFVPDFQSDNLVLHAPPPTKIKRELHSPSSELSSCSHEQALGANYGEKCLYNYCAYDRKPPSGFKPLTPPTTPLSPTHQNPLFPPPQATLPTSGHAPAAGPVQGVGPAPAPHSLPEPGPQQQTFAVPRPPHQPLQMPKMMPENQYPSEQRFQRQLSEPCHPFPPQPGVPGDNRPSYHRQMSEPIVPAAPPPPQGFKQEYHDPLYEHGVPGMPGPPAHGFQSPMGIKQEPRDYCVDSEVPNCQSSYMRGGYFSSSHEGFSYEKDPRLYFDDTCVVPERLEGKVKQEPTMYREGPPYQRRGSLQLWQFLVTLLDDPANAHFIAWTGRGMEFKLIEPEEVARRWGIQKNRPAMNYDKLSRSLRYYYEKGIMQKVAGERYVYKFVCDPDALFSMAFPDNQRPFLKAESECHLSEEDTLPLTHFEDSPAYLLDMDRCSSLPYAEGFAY
Chain of CRX (O43186 whole entry): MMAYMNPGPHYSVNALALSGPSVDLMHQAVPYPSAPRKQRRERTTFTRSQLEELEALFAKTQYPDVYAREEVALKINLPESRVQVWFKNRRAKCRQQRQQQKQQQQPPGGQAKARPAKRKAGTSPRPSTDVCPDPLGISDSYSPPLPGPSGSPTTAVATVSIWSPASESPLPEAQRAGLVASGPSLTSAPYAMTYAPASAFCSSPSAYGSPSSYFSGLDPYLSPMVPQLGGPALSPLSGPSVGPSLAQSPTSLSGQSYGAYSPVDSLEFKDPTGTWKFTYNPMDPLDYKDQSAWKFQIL
Chain of HSF1 (Q00613 whole entry): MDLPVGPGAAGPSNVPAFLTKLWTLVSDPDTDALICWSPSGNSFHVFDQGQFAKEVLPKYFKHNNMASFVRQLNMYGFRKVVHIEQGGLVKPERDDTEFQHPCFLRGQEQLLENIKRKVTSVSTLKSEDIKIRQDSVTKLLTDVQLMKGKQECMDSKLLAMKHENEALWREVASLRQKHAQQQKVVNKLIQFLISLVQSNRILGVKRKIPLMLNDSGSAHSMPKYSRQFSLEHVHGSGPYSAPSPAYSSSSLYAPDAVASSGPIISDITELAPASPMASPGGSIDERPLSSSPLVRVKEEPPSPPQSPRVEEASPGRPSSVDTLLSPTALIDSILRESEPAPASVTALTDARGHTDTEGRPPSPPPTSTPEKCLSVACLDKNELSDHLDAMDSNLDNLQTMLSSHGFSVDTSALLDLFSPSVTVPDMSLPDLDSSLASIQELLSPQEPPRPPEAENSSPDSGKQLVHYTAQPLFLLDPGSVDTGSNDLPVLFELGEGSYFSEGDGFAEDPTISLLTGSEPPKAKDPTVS

For CTATTA, the binding signal is 1.18 fold enrichment (6-mer frequency, TF over GST control) in the test with FLI1; 1.05 fold enrichment (6-mer frequency, TF over GST control) with ELK1; 1.06 fold enrichment (6-mer frequency, TF over GST control) with GABPA; 1.07 fold enrichment (6-mer frequency, TF over GST control) with ERG; 1.09 fold enrichment (6-mer frequency, TF over GST control) with ELF1; 1.12 fold enrichment (6-mer frequency, TF over GST control) with EHF. Besides, the binding signal with SPI1 was 1.1 fold enrichment (6-mer frequency, TF over GST control); with SPIB, 1.13 fold enrichment (6-mer frequency, TF over GST control); with ELK3, 1.04 fold enrichment (6-mer frequency, TF over GST control); with ETV5, 1.14 fold enrichment (6-mer frequency, TF over GST control); in the test with HSF1, 1.3 fold enrichment (6-mer frequency, TF over GST control); with SPIC, 1.07 fold enrichment (6-mer frequency, TF over GST control). Moreover, the binding signal in the test with ELF4 was 1.14 fold enrichment (6-mer frequency, TF over GST control); in the test with ELK4, 1.09 fold enrichment (6-mer frequency, TF over GST control); with ETV2, 1.13 fold enrichment (6-mer frequency, TF over GST control); in the test with ELF3 it was 1.03 fold enrichment (6-mer frequency, TF over GST control); in the test with CRX, 1.76 fold enrichment (6-mer frequency, TF over GST control); in the test with ETV1, 1.14 fold enrichment (6-mer frequency, TF over GST control).
